# Data published in ChEMBL document CHEMBL3988442, “University of Dundee, Small-Polar-MMV Screening Library” (2021).
# The campaign covered roughly 48,000 compounds. About 13,000 (27%) showed an effect of 50% or more. This is one part of the list.
# System: Wolbachia pipientis
# Experiment: Anti-Wolbachia Cell-Based Screen
# Assay type: functional
# Design: scale not given: in the data most compounds retested in dose-response had high values
# Settings: 5 µM
row,SMILES,Percent Effect
1,COc1ccc(F)c(CN2CCCC3(CCN(C4CCOCC4)C3)C2)c1 (stereo unspecified),-3.304%
2,CC(C)NC(=O)N1CCc2onc(C(=O)Nc3cccnc3)c2C1.O=C(O)C(F)(F)F,-28.12%
3,Cc1ncc(CNC2CCCN(Cc3noc(C4CC4)n3)C2)s1 (stereo unspecified),-12.11%
4,COc1ccc(C)cc1-n1cnnc1C1CC(=O)N(C)C1 (stereo unspecified),6.21%
5,COCCN1C(=O)CC(c2cccnc2)C12CCN(C(=O)C1CC1)CC2.O=C(O)C(F)(F)F (stereo unspecified),106.6%
6,CN(C)C(=O)N1C[C@@H]2CCCO[C@@H]2[C@H](N(C)Cc2ccco2)C1.O=C(O)C(F)(F)F,-2.152%
7,O=C1CCNc2ncc(-c3cccc(Cl)c3)cc2CN1C1CC1,104.4%
8,Cc1ccccc1CNC(=O)N1CC[C@@H]2CN(C)S(=O)(=O)[C@@H]2CC1,-7.794%
9,Cc1noc(C(C)N2CCN(CCCN3CCCC3=O)CC2)n1 (stereo unspecified),8.407%
10,COc1cc(N2CCn3cc(CNc4ccccn4)nc3C2)ncn1,0.6158%
11,O=c1[nH]c(C2CCOC2)nc2ccc(Cl)cc12 (stereo unspecified),-0.06581%
12,O=C1NC2(CCN(C(=O)c3ccc(Cl)cc3)CC2)CC1c1ccccc1 (stereo unspecified),7.391%
13,Cc1ccc(-c2nn(-c3cccc(F)c3)cc2CN(C)CCO)o1,-10.45%
14,Cc1nn2cc(CCNC(=O)c3cc(C(C)C)nn3C)nc2s1,-16.47%
15,Cn1cc(C(C)(O)CNc2ccc(C(F)(F)F)cn2)cn1 (stereo unspecified),-6.245%
16,CCOC(=O)c1sc(NC(=O)CN2C(=O)CCC2=O)c(C#N)c1C,132.7%
17,CCCN1CCCC2(CCN(Cc3noc(C4CCCC4)n3)C2)C1=O (stereo unspecified),-0.09411%
18,Cn1nc(CN2CCCC2)c2c1CN(C(=O)c1cnccn1)CC2,-11.87%
19,COCc1nn(C)c2c1CN(Cc1cnn(C)c1)CC2.O=C(O)C(F)(F)F,-20.95%
20,CC(=O)Nc1cccc(Cn2nc(C)nc2C)c1,5.981%
21,CN(C)C(CNc1c(NCc2ccco2)c(=O)c1=O)c1ccccc1 (stereo unspecified),131.6%
22,O=C(O)C1(Oc2ccccc2F)CCN(C/C=C/c2ccco2)CC1,10.04%
23,CN(C)c1cccc(C2CCN(c3ncccn3)CC2)n1,105.5%

row,SMILES,Percent Effect
1,COc1ccc(C(=O)Nc2ccccc2-c2ccc(=O)n(C)n2)cc1,17.03%
2,CO[C@H]1CN(S(=O)(=O)c2ccc(C)cc2)C[C@@]12CCCO2,89.74%
3,Cc1nc(N2C[C@@H](CN3CCCCC3)[C@@H](CO)C2)c2sccc2n1,8.907%
4,Cc1cccc(C2(CNC(=O)C(C)NC(N)=O)CCCC2)c1 (stereo unspecified),-11.64%
5,N#Cc1ccccc1NC(=O)c1ccc2c(c1)OCO2,136.5%
6,O=C(O)C(F)(F)F.c1cnc(N2CC[C@@H](OCC3CC3)[C@@H]2Cc2cccnc2)nc1,125.6%
7,COCCN(Cc1ccc(C)cc1)Cc1c[nH]cn1,-2.598%
8,COCCN1CCC(C)(c2cc(O)[nH]n2)CC1,107.8%
9,Cc1cc(C)n(CC(=O)NC2CCCCNC2=O)n1 (stereo unspecified),-5.953%
10,COCCn1cnnc1C(C)NC(=O)c1[nH]c2c(C)cc(C)cc2c1C (stereo unspecified),-15.82%
11,CNC(=O)c1cn2cc(-c3cccc(Cl)c3)n(CC3CC3)c(=O)c2n1,-6.691%
12,CCC(=O)N1CCN(C(=O)NCc2c(C)cc(C)cc2C)CC1,2.244%
13,CCn1ccnc1CN(C)c1cc(C2CC2)ncn1,1.234%
14,CC(C)OCCOCc1cccc(NC(=O)NCc2ccncc2)c1,3.047%
15,Cc1nc(-c2ccc(Cl)cc2)n(CC(=O)NC(C)C)c(=O)c1CCO,129.7%
16,O=C(Cc1ccccn1)N1C[C@H](OCc2cccnc2)[C@H]2COC[C@H]21.O=C(O)C(F)(F)F.O=C(O)C(F)(F)F,111.5%
17,COc1cc(-c2cnnc(NCCCOC(C)C)n2)cc(OC)c1OC,29.72%
18,O=C(NCc1ccco1)C1CCCN1Cc1nc(-c2ccco2)no1 (stereo unspecified),-1.216%
19,CS(=O)(=O)c1ncc(CN2CCCC(C(N)=O)C2)n1CC1CCCCC1 (stereo unspecified),6.801%
20,O=C(NC[C@]12COC[C@H]1CN(CC1CCOCC1)C2)c1ccco1.O=C(O)C(F)(F)F,6.419%
21,Cc1noc(C(C)C)c1C(=O)NCC(c1ccccc1)N(C)C (stereo unspecified),108.3%
22,COc1cccc2c1ccn2CCNC(=O)C(C)C,18.92%
23,CN(C)c1nc(N)nc(CN2CCC(c3ccccc3)CC2)n1,-7.992%

row,SMILES,Percent Effect
1,O=C(CNc1ccc(OCC2CCOCC2)cc1)NCc1ccco1,93.4%
2,Cc1occc1CN(C)Cc1nc2c(cnn2C)c(=O)[nH]1,0.5275%
3,CC(NC(=O)COc1ccccc1I)C1CC1 (stereo unspecified),10.59%
4,COCCN(Cc1ccoc1)C(=O)c1ccccc1OC,102.9%
5,O=C(C1CCCO1)N1CC[C@@H]2CN(Cc3ccccc3)S(=O)(=O)[C@@H]2CC1 (stereo partly specified),-10.05%
6,Cc1nc2c(c(C)c1CC(=O)NCc1cccc(C#N)c1)c(=O)[nH]n2C,1.091%
7,CC1CN(C(=O)c2ccc(C(N)=O)cc2)c2ccc(F)cc2O1 (stereo unspecified),-13.6%
8,CC(=O)c1cccc(NC(=O)N2CCCCC2CN2CCCC2=O)c1 (stereo unspecified),-4.61%
9,N#Cc1cccc(OCCN2CCCC(c3noc(C4CC4)n3)C2)c1 (stereo unspecified),-47.81%
10,CCOCc1nc(N2CCCC2)sc1C(=O)NCc1ccco1,113.4%
11,CCc1csc(C2CCCN(C(=O)c3ccncc3)C2)n1 (stereo unspecified),12.22%
12,CCC1CN(CCNC(C)=O)CCN1CCOC (stereo unspecified),1.458%
13,CC(=O)N1CCC2(CC1)[C@@H]1CN(Cc3cccnc3)C[C@@H]1C(=O)N2C,-30.73%
14,CCN(C)C(=O)[C@H]1C[C@@](CC(C)C)(C(=O)OC)N(C)[C@H]1c1cccnc1,5.067%
15,CCOCC(=O)Nc1ccc(N2CCSCC2)cc1C,-9.938%
16,CN(CCCNC(=O)c1ccccc1F)CC(F)(F)F,0.1047%
17,O=C(C[C@@H]1COC[C@H]2CN(Cc3ccsc3)C[C@@H]12)N1CCCC1,-43.11%
18,Cn1nc(Cn2cccn2)c2c1CN(Cc1ccsc1)C2.O=C(O)C(F)(F)F,-9.596%
19,COC(=O)N1CCc2ccccc2C1C(=O)NCc1ccccn1 (stereo unspecified),-3.953%
20,Cc1ccc(C(CNC(=O)Nc2cn[nH]c2)N2CCOCC2)o1 (stereo unspecified),59.24%
21,CCn1nc2c(cc1=O)CN(CC(=O)Nc1cc(C(C)C)no1)CC2,-9.725%
22,CCC(CNC(=O)c1ccc(C(N)=O)cc1)Oc1cccc(F)c1 (stereo unspecified),-8.287%
23,O=C(Nc1ccccc1OCC1CCCCO1)c1ccc(O)nc1 (stereo unspecified),2.227%

row,SMILES,Percent Effect
1,CCSCCC(=O)Nc1ncn(CC(=O)NCc2ccccc2)n1,1.311%
2,N#Cc1cccc(S(=O)(=O)Nc2c(F)cccc2N2CCCC2)c1,-6.503%
3,O=C(CNC(=O)N(Cc1ccoc1)C1CCCCC1)N1CCCC1,-3.863%
4,O=C(CC1CCCO1)NCc1ccc(Br)cc1F (stereo unspecified),3.91%
5,CNC(=O)[C@@H]1[C@@H](OC(=O)Nc2ccccc2)C(=O)N(C)C12CCNCC2,89.46%
6,CC(C)(C)c1ncc(C(=O)NCCNS(C)(=O)=O)s1,118.2%
7,Cc1cccc(C(C)CNS(=O)(=O)CCCC#N)c1 (stereo unspecified),5.748%
8,CN(c1nccc(-c2cnc3sccn3c2=O)n1)C1CCCCC1,92.84%
9,O=C(CCc1ccc2c(c1)OCO2)Nc1cccnc1-n1cncn1,6.275%
10,COCC(C)(O)CNC(=O)COc1ccccc1OC (stereo unspecified),1.741%
11,COc1ccc(CNC2CCC(O)CC2)cc1OCCCC#N (stereo unspecified),107.9%
12,CS(=O)(=O)N1CCOCC12CCN(Cc1ccc(F)cc1)CC2.O=C(O)C(F)(F)F,90.38%
13,Cc1cc(C)n2cc(CN3CCCC3Cn3nc(C)nc3C)nc2n1 (stereo unspecified),-6.959%
14,c1cncc(NCCNC2CCSCC2)c1,-10.95%
15,CCC(Nc1nc(C2CCCC2)nc2c1cnn2C)c1ccncc1 (stereo unspecified),11.81%
16,Cn1cnc2c1C(COCC1CC1)CN(C(=O)Cc1ccsc1)C2.O=C(O)C(F)(F)F (stereo unspecified),12.67%
17,Cc1nc(-c2ccccc2)nc2c1CCN(Cc1nccn1C)CC2,118.4%
18,Cc1nnc(NC(=O)NCc2ccc(F)cc2)s1,93.84%
19,CCN(Cc1cccc(Cl)c1)Cc1nc2c(cnn2C)c(=O)[nH]1,6.587%
20,CC(C)c1nccn1CCCNC(=O)c1ccc(-c2cccnc2)nc1,8.791%
21,CN(C)C(=O)[C@H]1C[C@H]2OCC[C@H]2N(CCOc2ccc(Cl)cc2)C1.O=C(O)C(F)(F)F,-1.97%
22,O=C(CCc1ccc(Cl)s1)N1CCC(N2CCNC2=O)CC1,39.9%
